Compounds with a hit are over-represented: about 6.8% of the library has one in this group of screens.
TSG101-PTAP inh: blocks PTAP/TSG101 interaction to inhibit HIV-1 budding; AID 493005; Fluorescence polarization, FITC-PTAP peptide / Tsg101 binding; 340,000 tested, under 10 active; Potency, µM (series often up to 115 µM), for the others: top-dose activity change, negative = inhibition, most hits filed as inhibitors; Q99816; active means well fitted inhibition curve with a large enough effect in the main read-out, with a control signal flat, not every such curve was filed as active; inconclusive means small, poorly fitted or top-dose-only effect, or effect the other way, or a change in a side signal; inactive means no such curve, though single readings can be large or run the other way; further: % of control where 0% means no effect
Target sequence (Q99816 whole entry, looked up): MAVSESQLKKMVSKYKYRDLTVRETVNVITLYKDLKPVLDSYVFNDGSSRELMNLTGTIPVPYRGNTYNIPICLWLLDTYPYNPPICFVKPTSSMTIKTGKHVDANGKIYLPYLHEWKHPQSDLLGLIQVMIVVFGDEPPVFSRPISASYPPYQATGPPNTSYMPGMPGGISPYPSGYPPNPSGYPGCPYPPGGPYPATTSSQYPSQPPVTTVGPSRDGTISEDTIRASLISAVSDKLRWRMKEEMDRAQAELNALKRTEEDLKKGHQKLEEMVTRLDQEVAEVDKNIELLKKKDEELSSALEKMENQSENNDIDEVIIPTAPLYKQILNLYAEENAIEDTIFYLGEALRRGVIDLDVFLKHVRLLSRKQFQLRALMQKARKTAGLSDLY
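Compounds were pin-transferred onto Tsg101 binding domain (10 uM final) in HEPES pH 7.5 buffer, then FITC-PTAP peptide was added at 50 nM final. After 20 min at RT, polarization reported peptide displacement across a qHTS concentration series.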
SW480 rereplic: induces DNA re-replication in SW480 colon adenocarcinoma cells; Potency, µM (doses to about 46.1 µM), without a hit: top-dose re-replication activation, actives largely listed as activators; SW480 DNA re-replication, Hoechst DNA content imaging, 48 h; 340,000 tested, 1.8% active; AID 624297; further: % of control where 0% means no effect; nearly all actives have a fitted effect of over 55% in size
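Readout is total intensity of Hoechst-stained nuclei, excited at 405 nm and collected at 500-530 nm. Compound treatment lasted 48 hr at 37 C in 5% CO2 before staining.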
KB-V1 cytotox: KB-V1 MDR subline cytotoxicity; KB-V1 MDR cells viability, CellTiter-Glo, 72 h; Potency, µM (series often up to 46.1 µM), usual class: cytotoxic; 400,000 tested, 3.4% active; AID 1347076; further: on the % scale 0 is the no-effect control and ±100 the full control effect; nearly all actives have a fitted effect of over 60% in size
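Cells of the MDR subline KB-V1 are plated, dosed with compound at multiple concentrations, and incubated 72 h at 37 degrees C; CellTiter-Glo is then added and luminescence read after 10 min.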
PINK1 expr mod: PINK1 expression modulation; 410,000 tested, 0.2% active; Potency, µM (titrated, usually from 76.6 µM), without a hit: at the top dose activation (PINK1 increase), usual class: activators; PINK1 immunofluorescence, high-content cytometry, 24 h; active means well fitted activation curve with a large enough effect; inconclusive means small, poorly fitted or top-dose-only effect; cell line not stated here; further: % of control where 0% means no effect; nearly all actives have a fitted effect of over 65% in size
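Compound titrations (5 concentrations, 24 h) on a stable cell line; DMSO and CCCP controls. Endpoint: fixed-cell PINK1 immunofluorescence with mitochondrial, cell and nuclear markers, scanned by microplate cytometer.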
KB-3-1 tox: KB-3-1 parental cell cytotoxicity. KB-3-1 viability, CellTiter-Glo ATP luminescence, 72 h. Potency, µM (doses to about 46.1 µM), most hits filed as cytotoxic. 400,000 tested, 1.4% active. AID 1347075; further: on the % scale 0 is the no-effect control and ±100 the full control effect; nearly all actives have a fitted effect of over 60% in size
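Here the drug-naive KB-3-1 line serves as comparator for MDR sub-line selectivity; cells received compound titrations, 72 h at 37 °C, then CellTiter-Glo readout.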
MCF10A rerep: DNA re-replication induction in MCF 10a cells | Potency, µM (doses to about 46.1 µM), for the others: top-dose activity, positive = re-replication, usual class: activators | 350,000 tested, 2.9% active | MCF 10A DNA re-replication, Hoechst nuclear intensity, 48 h | AID 624296; further: % of control where 0% means no effect; nearly all actives have a fitted effect of over 50% in size
* marks the source's active call; other numbers are inactive results; i = inactive; ? = inconclusive; / = not tested or not shown; [ ] = another dose, or the depositor's remark. Unless noted, the call rests on the fitted dose curve; in most records, active means well fitted curve in the direction sought with a large enough effect; inconclusive means small, poorly fitted or top-dose-only effect, or another doubt; inactive means no such curve, though single readings can be large; an effect the other way counts as inactive or inconclusive. Potency means the concentration at half of the fitted maximal effect.

SMILES | TSG101-PTAP inh | SW480 rereplic | KB-V1 cytotox | PINK1 expr mod | KB-3-1 tox | MCF10A rerep
Cc1ccc(-n2cccc2C(=O)NS(=O)(=O)c2ccc(C)cc2)cc1 | 3% | -4% | i | 3% | i | 4%
COCCOC(=O)N/C=C\c1nc2ccccc2c(=O)[nH]1 | -2% | 16µM* | i | 8% | ? | ?
COc1ccc(CCN2C(=O)c3[nH]nc(-c4ccccc4O)c3C2c2ccc(O)c(OC)c2)cc1 (stereo not given) | / | / | i | 2% | i | /
Cc1c2cnn(CC(=O)N3CCCCC3)c(=O)c2c(C)n1Cc1ccc(Cl)cc1 | / | / | i | 0% | ? | /
CCN(CC(=O)Nc1ccccc1C(F)(F)F)C(=O)c1oc2c(Cl)cccc2c1C | -5% | 5% | 18µM* | -2% | i | 30%
N#Cc1ccc(NCCc2ccccn2)c([N+](=O)[O-])c1 | -2% | -3% | 1.8µM* | 0% | 8.2µM* | -6%
O=C(N/N=C/c1c(O)ccc2ccccc12)c1ccc(Br)o1 | 2% | 1.2µM* | ? | 0% | ? | ?
CN1CCN(C(=O)CCN2C(=O)/C(=C/c3cccc(Br)c3)SC2=S)CC1 | -1% | ? | i | 3% | ? | 15µM*
CNc1oc(-c2ccc(C)cc2)nc1P(=O)(c1ccccc1)c1ccccc1 | -3% | 6% | i | -1% | i | 18µM*
Cc1ccccc1OCC(=O)Nc1ccc2c(c1)OCCO2 | 5% | 1% | i | 1% | i | 0%
Cn1c(-c2ccccn2)[n+](C)c2ccccc21 | -3% | 24% | i | 0% | i | 3%
COc1ccc(C(CNC(=O)C(CCSC)NC(=O)c2ccccc2Cl)N2CCCCC2)cc1 (stereo not given) | 0% | 0% | 23µM* | 0% | i | 3%
CCCCCn1c2c(c(=N)c3ccccc31)CCC2 | -5% | -3% | ? | 4% | 3.7µM* | -34%
CCn1c(O)c(/C=N/N=C/c2ccccc2)c2ccc(C3=NNC(=O)CC3)cc21 | ? | 20% | ? | 5% | ? | 16µM*
CC(=O)Nc1ccccc1-c1nc(CNC(=O)c2ccc(C)cc2)c(C)o1 | / | / | / | 0% | / | /
COC(=O)c1cccc(NC(=O)Cc2ccccc2[N+](=O)[O-])c1C | -4% | -4% | i | 1% | i | -2%
CCCCn1nnnc1C(c1ccccc1)N1CCCN(Cc2ccc(F)cc2)CC1 (stereo not given) | / | / | 8.2µM* | 5% | ? | /
CCOC(=O)C1=C(C)C/C(=N\NC(=O)c2ccccc2O)CC1 | -2% | 18µM* | ? | 1% | i | 24%
COc1cc(/C=C2\CCC(C)C3=C(c4cc(OC)c(OC)c(OC)c4)C(C#N)=C(N)OC32)cc(OC)c1OC (stereo not given) | ? | ? | i | 0% | ? | 8.2µM*
C=CC(=O)N1c2ccccc2Sc2ccc(NC(=O)OCC)cc21 | -3% | ? | i | 7% | ? | 6.5µM*
CCOc1ccc(C(=O)N2CCN(c3cccc(Cl)c3)CC2)cc1 | -1% | -34% | i | 0% | i | -3%
Cc1cc(C(=O)N/N=C2\CC(=O)c3ccccc32)c(C)n1-c1ccc(F)cc1 | -3% | 16µM* | i | 3% | i | 0%
CCc1cccc(C)c1Nc1c(-c2ccsc2)nc2ncccn12 | / | / | i | -2% | i | /
CC(=O)c1ccc(NC(=O)CCCc2nc(-c3cccc(C)c3)no2)cc1 | / | / | i | 8% | i | /
Cc1ccc(-n2nc(CC#N)c(C#N)c2N)cc1 | 2% | -3% | i | 2% | i | -7%
Cn1c(=O)oc2cc(S(=O)(=O)NCCC(=O)Nc3ccc(F)c(Cl)c3)ccc21 | / | / | i | 0% | i | /

Assay outcomes (PubChem BioAssay)
